The values that follow come from PubChem BioAssay (Tox21).

A number with no mark means an inactive call. Inconclusive results are not listed. Active and inactive are the calls of the source. Unless noted, the call rests on the fitted dose curve; in most records, active means well fitted curve in the direction sought with a large enough effect in the repeat runs; inconclusive means weak or mixed curves; inactive means no such curve, though single readings can be large; an effect the other way counts as inactive or inconclusive.

Assay [1] is described as follows: qHTS assay to identify small molecule antagonists of the estrogen receptor alpha (ER-alpha) signaling pathway using the BG1 cell line in the presence of 0.1 nM 17-beta-estradiol - cell viability counter screen (AID 1259241). Further: nearly all actives have a fitted effect of over 40% in size. In outline:
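Cytotoxicity counter-screen: live-cell protease activity measured by fluorescence (30 min reagent step) in the same wells. Cells were VM7Luc4E2 with endogenous ER-alpha and ERE-driven luciferase, treated 22 hr at 37C alongside 0.1 nM 17beta-estradiol final.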
(In general: qHTS replaces the single test concentration by a dilution series.)

A short description of assay [2]: qHTS assay to identify small molecule antagonists of the androgen receptor (AR) signaling pathway using the MDA cell line in the presence of 0.5 nM R1881 - cell viability counter screen (AID 1259242). Further: nearly all actives have a fitted effect of over 45% in size. In outline: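 MDA-kb2 cells (MMTV-luciferase, AR/GR responsive) were treated with compounds plus 0.5 nM R1881 (final) for 16 hr at 37C, 0% CO2. Viability was then read in the same wells as live-cell protease fluorescence (CellTiter-Fluor, 30 min).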

The target of assay [3] is Estrogen receptor (Homo sapiens) (UniProt P03372). Kind of assay: qHTS assay to identify small molecule antagonists of the estrogen receptor alpha (ER-alpha) signaling pathway using the BG1 cell line in the presence of 0.1 nM 17-beta-estradiol (AID 1259244). Further: nearly all actives have a fitted effect of over 50% in size. In outline:
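VM7Luc4E2 cells (endogenous full-length ER-alpha, 4×ERE-luciferase), kept 5 days in phenol red-free, charcoal-stripped FBS medium; 4,000 cells/well. Compounds added with 0.1 nM (final) 17beta-estradiol, 22 hr at 37C; luminescence read with ONE-Glo after 30 min.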

A short description of assay [4]: qHTS assay to identify small molecule HDAC inhibitors (AID 1259364). Further: nearly all actives have a fitted effect of over 45% in size. Further: potency means the concentration at half of the fitted maximal effect. On activity change, negative = inhibition: top concentration of the series differs between compounds. In outline: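 Wild-type HCT-116 cells, plated overnight at 37 C, exposed to compounds 2 hr at 37 C; luminogenic HDAC-Glo substrate then added 30 min at room temperature. Luminescence reports relative endogenous class I/II HDAC activity.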
Assay [5] is described as follows: qHTS assay to identify small molecule HDAC inhibitors - cell viability counter screen (AID 1259365). Further: series mostly up to about 92 µM; nearly all actives have a fitted effect of over 50% in size. In outline:
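CellTiter-Glo luminescence (30 min, room temperature) reported viability after a 2 h compound exposure at 37 C. Cells: wild-type HCT-116, 1,500 per well, seeded the night before.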

Assay [6] in a line: qHTS assay to identify small molecule antagonists of the sonic hedgehog signaling (Shh) pathway - cell viability counter screen (AID 1259367). Further: nearly all actives have a fitted effect of over 55% in size. Further: potency means the concentration at half of the fitted maximal effect. In outline: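 Seed 3T3 Gli1-Luc cells at 2,000 per well; incubate 4 hr; add compound in DMSO, then conditioned medium; incubate at 37C with 5% CO2; add CellTiter-Fluor after 23 hr; read fluorescence 1 hr later.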
Assay [7] in a line: qHTS assay to identify small molecule agonists of the sonic hedgehog signaling (Shh) pathway (AID 1259368; calls by dose curve;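 further: NIH/3T3-derived 3T3Gli1-Luc cells carrying a stable Gli1-driven firefly luciferase reporter; series mostly up to about 92 µM; nearly all actives have a fitted effect of over 15% in size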). In outline:
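NIH/3T3-derived 3T3Gli1-Luc cells with stably integrated Gli1-driven firefly luciferase, 2,000 cells/well, compounds added after 4 hr. Incubated 24 hr at 37C, 5% CO2; luminescence read after 30 min with luciferase reagent at room temperature.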

Assay [8] can be described thus: qHTS assay to identify small molecule agonists of the sonic hedgehog signaling (Shh) pathway - cell viability counter screen (AID 1259366). Further: nearly all actives have a fitted effect of over 50% in size. Further: potency means the concentration at half of the fitted maximal effect. In outline:
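Cytotoxicity counter screen: CellTiter-Fluor reagent added after 23 h compound exposure, then 1 h at 37C and fluorescence read. Cells were 3T3 Gli1-Luc, seeded 2,000 per well and dosed 4 h post-plating.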
On the % scale 0 is the no-effect control and ±100 the full control effect.

Sequence of Estrogen receptor (Homo sapiens) (P03372 whole entry, looked up): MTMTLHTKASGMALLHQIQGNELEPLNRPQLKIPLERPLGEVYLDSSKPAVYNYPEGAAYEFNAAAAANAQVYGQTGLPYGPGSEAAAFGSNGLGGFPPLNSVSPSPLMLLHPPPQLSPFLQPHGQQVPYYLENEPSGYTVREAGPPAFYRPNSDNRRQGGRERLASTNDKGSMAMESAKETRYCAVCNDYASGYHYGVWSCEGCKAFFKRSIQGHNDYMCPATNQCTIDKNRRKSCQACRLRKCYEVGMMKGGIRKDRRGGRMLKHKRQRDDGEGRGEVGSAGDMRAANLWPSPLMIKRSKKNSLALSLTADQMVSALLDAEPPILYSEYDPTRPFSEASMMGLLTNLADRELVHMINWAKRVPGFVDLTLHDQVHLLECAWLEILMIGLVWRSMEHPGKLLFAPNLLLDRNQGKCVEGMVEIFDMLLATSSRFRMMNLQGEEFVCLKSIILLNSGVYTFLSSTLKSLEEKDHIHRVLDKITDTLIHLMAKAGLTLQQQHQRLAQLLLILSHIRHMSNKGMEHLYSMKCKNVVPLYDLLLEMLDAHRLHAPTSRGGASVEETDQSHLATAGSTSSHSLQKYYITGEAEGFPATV

In the case of `Cc1ccc(C(=O)Oc2ccc(C(O)CNC(C)(C)C)cc2OC(=O)c2ccc(C)cc2)cc1` (configuration not stated), the Potency result in assay [1], in assay [2], in assay [3], in assay [4], in assay [5] and in assay [6] was “inactive” throughout. In addition, the call in assay [7] was inactive.
For `Brc1c2ccccc2c(Br)c2ccccc12`, the activity change, negative = cytotoxicity in assay [1] was 3.89% [at 8.39 µM]; in assay [5], 1.69% [at 8.39 µM]. For the same compound, the viability change, negative = cytotoxic in assay [2] is 2.88% [at 8.39 µM]; in assay [6] it was -7.11% [at 8.39 µM]. Also, the activity change, negative = inhibition in assay [3] was 0.899% [at 8.39 µM]; in assay [4], 3.07% [at 8.39 µM]. Further, in assay [7], the activity change is -0.511% [at 8.39 µM].
Regarding `CC1CCC(=O)C1=O` (configuration not stated), the Potency entry in assay [1], in assay [2], in assay [3], in assay [4], in assay [5] and in assay [8] was “inactive” each time. The Potency entry in assay [6] was “inactive”. Further, the compound was classed as inactive in assay [7].
`CCCOC(C(=O)OC1CCN(C)CC1)(c1ccccc1)c1ccccc1`: the Potency entry in assay [1], in assay [2], in assay [3], in assay [4] and in assay [5] was “inactive” in each case. Moreover, the Potency in assay [8] is 13.3 µM (active). Moreover, the call in assay [7] was inactive.
For the compound `CCCCCCCCO[C@@H]1O[C@H](CO)[C@@H](O)[C@H](O)[C@H]1O`, the Potency entry in assay [1], in assay [2], in assay [3], in assay [4], in assay [5] and in assay [8] was “inactive” in each case. The Potency result in assay [6] was “inactive”. In addition, in assay [7], the result was inactive.
With `ClCCOCCOCCCl`, the Potency entry in assay [1], in assay [2], in assay [3], in assay [4], in assay [5] and in assay [8] was “inactive” throughout. The Potency entry in assay [6] was “inactive”. Moreover, the outcome in assay [7] was inactive.
On to `CCCCCCCCCCO[C@@H]1O[C@H](CO)[C@@H](O)[C@H](O)[C@H]1O`, for which the Potency entry in assay [1], in assay [2], in assay [3], in assay [4], in assay [5] and in assay [6] was “inactive” throughout. Further, the compound was called inactive in assay [7].
With `CCCCc1nc2cccnc2n1Cc1ccc(-c2ccccc2-c2nnn[nH]2)cc1`, the Potency entry in assay [1], in assay [2], in assay [3], in assay [4] and in assay [5] was “inactive” throughout. In addition, the results for the Potency in assay [8] and in assay [6] were 15.4 µM (active) and 17.2 µM (active), respectively. For the same compound, the compound was called inactive in assay [7].
Consider `C=C(C)C(=O)OCCO`, for which the Potency entry in assay [1], in assay [2], in assay [3], in assay [4], in assay [5] and in assay [8] was “inactive” each time. For the same compound, the Potency entry in assay [6] is “inactive”. For the same compound, the result in assay [7] was inactive.
With `O=[N+]([O-])c1ccc2[nH]ncc2c1`, the Potency result in assay [1], in assay [2], in assay [3], in assay [4], in assay [5] and in assay [8] was “inactive” in each case. In addition, the Potency result in assay [6] is “inactive”. Also, the compound was called inactive in assay [7].
Consider `C=C(C)C(=O)OCC`, for which the Potency result in assay [1], in assay [2], in assay [3], in assay [4], in assay [5] and in assay [6] was “inactive” throughout. For the same compound, the outcome in assay [7] was inactive.
With `O=C(O)c1ccc(S(=O)(=O)O)cc1C(=O)O`, the Potency result in assay [1], in assay [2], in assay [3], in assay [4], in assay [5] and in assay [8] was “inactive” in each case. In assay [6], the Potency entry is “inactive”. Also, the compound was called inactive in assay [7].
Turning to `Nc1ccc([N+](=O)[O-])c(C(F)(F)F)c1`, the Potency entry in assay [1], in assay [2], in assay [3], in assay [4], in assay [5] and in assay [6] was “inactive” throughout. Further, in assay [7], the compound was called inactive.
As to `O=C(O)C1(C(=O)O)CCC1.[NH2-].[NH2-].[Pt+2]`, the Potency entry in assay [1], in assay [2], in assay [3], in assay [4], in assay [5] and in assay [6] was “inactive” in each case. The outcome in assay [7] was inactive.
For the compound `CCCCCCCCCOS(=O)(=O)O`, the Potency entry in assay [1], in assay [2], in assay [3], in assay [4], in assay [5] and in assay [8] was “inactive” throughout. Also, the Potency result in assay [6] is “inactive”. For the same compound, the outcome in assay [7] was inactive.
For the compound `CCCC(=O)Nc1ccc(O)c(C(C)=O)c1`, the Potency result in assay [1], in assay [2], in assay [3], in assay [4], in assay [5] and in assay [8] was “inactive” throughout. Also, the Potency result in assay [6] was “inactive”. Also, the outcome in assay [7] was inactive.
On to `C[Si](C)(CCCN)O[Si](C)(C)CCCN`, for which the Potency result in assay [1], in assay [2], in assay [3], in assay [4], in assay [5] and in assay [8] was “inactive” throughout. In assay [6], the Potency entry was “inactive”. The outcome in assay [7] was inactive.
Consider `CCOC(=O)Cc1cccc2ccccc12`, for which the Potency entry in assay [1], in assay [2], in assay [3], in assay [4], in assay [5] and in assay [8] was “inactive” in each case. In addition, in assay [6], the Potency result is “inactive”. For the same compound, the result in assay [7] was inactive.
For the compound `CCCCCCCN`, the Potency entry in assay [1], in assay [2], in assay [3], in assay [4], in assay [5] and in assay [8] was “inactive” each time. The Potency entry in assay [6] is “inactive”. For the same compound, the call in assay [7] was inactive.
For `CC1=CC=C(C(C)C)CC1`, the Potency entry in assay [1], in assay [2], in assay [3], in assay [4], in assay [5] and in assay [8] was “inactive” each time. Also, in assay [6], the Potency entry is “inactive”. In assay [7], the result was inactive.
For the compound `COCC(C)OC(C)=O` (configuration not stated), the Potency result in assay [1], in assay [2], in assay [3], in assay [4], in assay [5] and in assay [8] was “inactive” throughout. The Potency result in assay [6] was “inactive”. The compound was called inactive in assay [7].
For the compound `Cc1c(N)cccc1[N+](=O)[O-]`, the Potency result in assay [1], in assay [2], in assay [3], in assay [4], in assay [5] and in assay [8] was “inactive” in each case. Moreover, in assay [6], the Potency entry is “inactive”. Further, the compound was classed as inactive in assay [7].
In the case of `COc1cc(Cl)ccc1Oc1ccc(Cl)cc1Cl`, the Potency result in assay [1], in assay [2], in assay [3], in assay [4], in assay [5] and in assay [8] was “inactive” each time. In addition, the Potency result in assay [6] is “inactive”. The outcome in assay [7] was inactive.
In the case of `COc1ccc(C(=O)c2ccc(OC)cc2O)c(O)c1`, the Potency result in assay [1], in assay [2], in assay [3], in assay [5], in assay [8] and in assay [6] was “inactive” each time. For the same compound, in assay [4], the Potency is 30.9 µM (active). The compound was called inactive in assay [7].
`C[C@@H]1C[C@H]2[C@@H]3CCC4=CC(=O)C=C[C@]4(C)[C@@]3(F)[C@@H](O)C[C@]2(C)[C@@]1(O)C(=O)COC(=O)c1ccncc1`: the Potency entry in assay [1], in assay [2], in assay [3], in assay [4], in assay [5] and in assay [8] was “inactive” throughout. Also, in assay [6], the Potency entry is “inactive”. Moreover, the outcome in assay [7] was inactive.
With `O=C(Cl)c1cc(C(=O)Cl)cc(C(=O)Cl)c1`, the Potency result in assay [1], in assay [2], in assay [3], in assay [4], in assay [5] and in assay [6] was “inactive” throughout. The result in assay [7] was inactive.
As to `C/C=C/C(=O)CC`, the activity change, negative = cytotoxicity in assay [1] is 0.659% [at 19 µM]; in assay [5], -0.534% [at 19 µM]. For the same compound, the viability change, negative = cytotoxic in assay [2] was -0.0358% [at 19 µM]; in assay [8] it was 14.7% [at 19 µM]. In addition, in assay [3], the Potency entry is “inactive”. Besides, in assay [4], the activity change, negative = inhibition is -0.325% [at 19 µM]. In addition, in assay [7], the activity change was -3.94% [at 18.9 µM].
